# “And” between values parts separate entries of the source, which are not always exact repeats. Equal values may be shown once. Inconclusive results are not listed. More than one record can exist for a structure, and the calls need not agree. The source made the active and inactive calls. How the source made its calls, unless noted: active means hit-call score of the fitted dose curve at least 0.9, where 1 is the maximum; inactive means score below 0.9.
# What was measured:
# [1] = read-out: Interleukin-8 (IL8), CXCL8 (gene 3576); assay: BSK_SAg_IL8: BioMAP Diversity Plus: SAg Assay for Interleukin-8 (IL8) Biomarker Activity (AID 2283094); conditions: primary human HUVEC with PBMC; actives raise or lower the signal
# Outline: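 HUVEC/PBMC co-culture, 24 h post-dose; IL-8 by ELISA. Gain or loss of signal fitted bidirectionally vs DMSO baseline.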
# [2] = BSK_SAg_Proliferation: Cell Proliferation Assessment in the BioMAP Diversity Plus: SAg Assay (AID 2283095); conditions: primary human HUVEC with PBMC;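 further: relative cell number as total protein by SRB absorbance in sub-confluent culture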
# Outline: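 HUVEC/PBMC co-culture, 96-well. TCA-fixed (10%), 0.1% SRB stain, A560 at 96 h. Protein content used as viability readout; bidirectional fitting vs DMSO control.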
# [3] = BSK_SAg_SRB: Viability Assessment in the BioMAP Diversity Plus: SAg Assay (AID 2283096); conditions: primary human HUVEC with PBMC;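 further: cells read one day after compound addition; hits may be either gain or loss of signal compared with DMSO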
# Outline: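 Compounds were added to a human vascular co-culture of umbilical vein endothelium and PBMC. After 24 h, parallel cultures were fixed with 10% TCA, stained with 0.1% sulforhodamine B and read at 560 nm. Gain or loss of signal was fitted relative to DMSO.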
# [4] = target: human CYP1A1, CYP1A1 (gene 1543) (UniProt P04798); assay: NVS_ADME_hCYP1A1: NovaScreen (NVS) CYP450-related Enzyme Activity (ADME) Assay for human CYP1A1 (AID 2283100; active means hit-call score of the fitted dose curve at least 0.9, where 1 is the maximum)
# Outline: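 Compounds first went through duplicate single-concentration testing at 10 uM against purified CYP1A1. Those passing a threshold such as 30% inhibition entered singleton dose-response, highest concentration 20 uM. Signal was fluorescence measured after 1 hour.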
# [5] = target: human CYP2A6, CYP2A6 (gene 1548) (UniProt P11509); assay: NVS_ADME_hCYP2A6: NovaScreen (NVS) CYP450-related Enzyme Activity (ADME) Assay for human CYP2A6 (AID 2283099; active means hit-call score of the fitted dose curve at least 0.9, where 1 is the maximum)
# Outline: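 Recombinant human CYP2A6 from insect cells was incubated with chemical for 0.5 h and activity read by fluorescence. Single-concentration duplicates at 10 uM preceded concentration-response testing to 20 uM, with activity referenced to acetonitrile.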
# [6] = target: human CYP2D6, CYP2D6 (gene 1565) (UniProt P10635); assay: NVS_ADME_hCYP2D6: NovaScreen (NVS) CYP450-related Enzyme Activity (ADME) Assay for human CYP2D6 (AID 2283107; active means hit-call score of the fitted dose curve at least 0.9, where 1 is the maximum)
# Outline: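 Compounds were first tested in duplicate at 10 uM against recombinant enzyme produced in insect cells, with substrate turnover measured by fluorescence after 1 hour. Decreased signal, referenced to acetonitrile vehicle, was taken as reduced enzyme activity. Active chemicals went on to concentration-response testing.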
# [7] = target: human CYP19A1, CYP19A1 (gene 1588) (UniProt P11511); assay: NVS_ADME_hCYP19A1: NovaScreen (NVS) CYP450-related Enzyme Activity (ADME) Assay for human CYP19A1 (AID 2283098; active means hit-call score of the fitted dose curve at least 0.9, where 1 is the maximum;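 on AC50: potency for inhibitors seen as loss of fluorescent enzyme signal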)
# Protocol: (§1) NVS_ADME_hCYP19A1 is a biochemical, single-readout assay that uses extracted gene-proteins in a cell-free assay. Measurements were taken 0.5 hour after chemical dosing in a 384-well plate.NVS_ADME_hCYP19A1 is one of one assay component(s) measured or calculated from the NVS_ADME_hCYP19A1 assay. It is designed to make measurements of enzyme activity, a form of enzyme reporter, as detected with fluorescence intensity signals by Fluorescence technology.Data from the assay component NVS_ADME_hCYP19A1 was analyzed into 1 assay endpoint. This assay endpoint, NVS_ADME_hCYP19A1, was analyzed in the positive analysis fitting direction relative to Acetonitrile as the negative control and baseline of activity. Using a type of enzyme reporter, loss-of-signal activity can be used to understand changes in the enzymatic activity as they relate to the gene CYP19A1. Furthermore, this assay endpoint can be referred to as a primary readout, because this assay has produced multiple assay endpoints where this one serves a enzymatic activity function. To generalize the intended target to other relatable targets, this assay endpoint is annotated to the cyp intended target family, where the subfamily is steroidogenesis-related.
# Binding assays used specific radioligands (tritiated, iodinated) with non-radioactive competitive displacement ligands in agonist or antagonist protocols (as indicated) and various reference compounds and inhibitors to titrate specific binding to receptors and transporters. Most enzyme assays (CYPs, kinases, phosphatases, proteases, HDACs) used recombinant protein and specific substrates (fluorescence mostly, some colorimetric and radioactive) and inhibitors, followed by a biochemical separation of substrate and product. All assays for the biochemical HTS were initially run in duplicate at a single concentration (10 uM for CYP450 assays and 25 uM for all others). […] Each assay was run with positive and negative controls, and concurrent controls on every plate. The follow-up (secondary) screen tested active chemical-pairs in concentration series, as well as a few additional assays not tested in the primary screen, some selected negative inactives, and several cases re-run in the concentration series for confirmatory purposes.
# [8] = target: human CYP2B6, CYP2B6 (gene 1555) (UniProt P20813); assay: NVS_ADME_hCYP2B6: NovaScreen (NVS) CYP450-related Enzyme Activity (ADME) Assay for human CYP2B6 (AID 2283101; active means hit-call score of the fitted dose curve at least 0.9, where 1 is the maximum)
# Outline: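 Compounds were first screened in duplicate at 10 uM against recombinant enzyme, with the fluorescent product measured after 1 hour. Active compounds were retested over a concentration series. Loss of fluorescence versus acetonitrile control was scored as reduced enzyme activity.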
# [9] = target: human CYP1A2, CYP1A2 (gene 1544) (UniProt P05177); assay: NVS_ADME_hCYP1A2: NovaScreen (NVS) CYP450-related Enzyme Activity (ADME) Assay for human CYP1A2 (AID 2283102; active means hit-call score of the fitted dose curve at least 0.9, where 1 is the maximum;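 further: fluorescence from turnover of a fluorogenic substrate by recombinant insect-cell CYP1A2; potency for inhibition since loss of fluorescence marks reduced CYP1A2 activity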)
# Outline: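 Compounds were tested at 10 uM in duplicate against recombinant CYP1A2 produced in insect cells. Enzyme activity was measured by fluorescence 0.5 h after dosing, with loss of signal versus acetonitrile control. Active compounds were re-tested in concentration series.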
# [10] = target: human CYP2J2, CYP2J2 (gene 1573) (UniProt P51589); assay: NVS_ADME_hCYP2J2: NovaScreen (NVS) CYP450-related Enzyme Activity (ADME) Assay for human CYP2J2 (AID 2283106; active means hit-call score of the fitted dose curve at least 0.9, where 1 is the maximum)
# Protocol: as §1, with “NVS_ADME_hCYP2J2” for “NVS_ADME_hCYP19A1”, “1” for “0.5”, “96-well plate.NVS_ADME_hCYP2J2” for “384-well plate.NVS_ADME_hCYP19A1”, “NVS_ADME_hCYP2J2,” for “NVS_ADME_hCYP19A1,”, “CYP2J2.” for “CYP19A1.”, “xenobiotic metabolism. […]” for “steroidogenesis-related.”
# Sequence of human CYP1A2, CYP1A2 (gene 1544) (P05177 whole entry, looked up): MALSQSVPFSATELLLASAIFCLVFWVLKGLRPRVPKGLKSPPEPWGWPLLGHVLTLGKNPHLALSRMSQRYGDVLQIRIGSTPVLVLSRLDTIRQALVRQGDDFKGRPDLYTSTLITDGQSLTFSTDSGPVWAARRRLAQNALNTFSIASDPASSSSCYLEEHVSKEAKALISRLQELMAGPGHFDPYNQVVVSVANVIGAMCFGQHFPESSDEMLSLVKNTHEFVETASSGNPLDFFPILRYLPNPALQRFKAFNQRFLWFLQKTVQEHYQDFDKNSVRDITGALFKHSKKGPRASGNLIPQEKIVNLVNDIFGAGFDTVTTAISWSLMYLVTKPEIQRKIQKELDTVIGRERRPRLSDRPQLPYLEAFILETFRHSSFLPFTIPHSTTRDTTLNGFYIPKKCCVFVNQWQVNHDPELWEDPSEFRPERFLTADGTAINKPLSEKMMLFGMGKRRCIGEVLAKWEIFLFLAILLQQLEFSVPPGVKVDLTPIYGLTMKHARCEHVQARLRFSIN
# Sequence of human CYP2B6, CYP2B6 (gene 1555) (P20813 whole entry, looked up): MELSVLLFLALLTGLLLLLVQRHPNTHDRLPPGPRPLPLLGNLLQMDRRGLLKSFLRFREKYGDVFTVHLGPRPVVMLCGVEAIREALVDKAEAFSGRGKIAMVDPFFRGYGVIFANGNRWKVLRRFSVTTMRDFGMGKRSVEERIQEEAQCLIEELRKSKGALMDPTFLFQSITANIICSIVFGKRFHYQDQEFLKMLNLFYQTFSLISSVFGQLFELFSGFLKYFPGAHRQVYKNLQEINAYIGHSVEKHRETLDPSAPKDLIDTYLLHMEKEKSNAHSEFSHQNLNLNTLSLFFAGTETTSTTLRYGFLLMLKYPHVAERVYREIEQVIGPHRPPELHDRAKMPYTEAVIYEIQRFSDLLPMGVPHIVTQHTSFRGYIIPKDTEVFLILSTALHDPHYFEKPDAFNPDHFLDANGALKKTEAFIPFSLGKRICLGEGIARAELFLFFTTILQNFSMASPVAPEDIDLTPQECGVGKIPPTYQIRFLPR
# Sequence of human CYP19A1, CYP19A1 (gene 1588) (P11511 whole entry, looked up): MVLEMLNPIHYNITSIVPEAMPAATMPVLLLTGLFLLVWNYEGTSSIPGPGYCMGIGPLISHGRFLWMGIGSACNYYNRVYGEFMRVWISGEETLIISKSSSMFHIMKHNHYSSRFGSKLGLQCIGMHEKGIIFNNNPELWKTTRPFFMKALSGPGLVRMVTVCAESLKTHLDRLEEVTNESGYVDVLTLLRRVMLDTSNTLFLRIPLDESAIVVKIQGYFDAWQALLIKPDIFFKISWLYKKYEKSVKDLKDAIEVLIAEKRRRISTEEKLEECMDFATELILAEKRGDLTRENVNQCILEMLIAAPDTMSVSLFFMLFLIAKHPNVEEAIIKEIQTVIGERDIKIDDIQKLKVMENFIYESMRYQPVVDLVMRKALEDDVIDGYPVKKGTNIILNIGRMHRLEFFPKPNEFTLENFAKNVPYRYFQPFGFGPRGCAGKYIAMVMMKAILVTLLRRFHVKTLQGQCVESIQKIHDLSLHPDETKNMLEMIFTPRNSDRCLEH
# Sequence of human CYP2A6, CYP2A6 (gene 1548) (P11509 whole entry, looked up): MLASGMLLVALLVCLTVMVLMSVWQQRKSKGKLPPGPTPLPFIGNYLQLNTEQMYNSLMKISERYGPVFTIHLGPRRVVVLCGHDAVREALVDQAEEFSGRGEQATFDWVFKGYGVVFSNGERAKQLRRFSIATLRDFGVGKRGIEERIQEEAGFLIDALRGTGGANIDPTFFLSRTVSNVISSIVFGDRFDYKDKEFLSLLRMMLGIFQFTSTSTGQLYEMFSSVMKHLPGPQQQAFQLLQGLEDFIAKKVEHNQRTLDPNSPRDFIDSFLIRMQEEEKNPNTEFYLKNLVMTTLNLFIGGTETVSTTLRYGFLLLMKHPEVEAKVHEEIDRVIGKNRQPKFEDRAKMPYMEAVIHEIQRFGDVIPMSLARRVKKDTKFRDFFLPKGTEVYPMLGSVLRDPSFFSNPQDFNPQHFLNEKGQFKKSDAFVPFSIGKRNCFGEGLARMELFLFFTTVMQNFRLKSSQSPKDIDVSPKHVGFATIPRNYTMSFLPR
# Sequence of human CYP1A1, CYP1A1 (gene 1543) (P04798 whole entry, looked up): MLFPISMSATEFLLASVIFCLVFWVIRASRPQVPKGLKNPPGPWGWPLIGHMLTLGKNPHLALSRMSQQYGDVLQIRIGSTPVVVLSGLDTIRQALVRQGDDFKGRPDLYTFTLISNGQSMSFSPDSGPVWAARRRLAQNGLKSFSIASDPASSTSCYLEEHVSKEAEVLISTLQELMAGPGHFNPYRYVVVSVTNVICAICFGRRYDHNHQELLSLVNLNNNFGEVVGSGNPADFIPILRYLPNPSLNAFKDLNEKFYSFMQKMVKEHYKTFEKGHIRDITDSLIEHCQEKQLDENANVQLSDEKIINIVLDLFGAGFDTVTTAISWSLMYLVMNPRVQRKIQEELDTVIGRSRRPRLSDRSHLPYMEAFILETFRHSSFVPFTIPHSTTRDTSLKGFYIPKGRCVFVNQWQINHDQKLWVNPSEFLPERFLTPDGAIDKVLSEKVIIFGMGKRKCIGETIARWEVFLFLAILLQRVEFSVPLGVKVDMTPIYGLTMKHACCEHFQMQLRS
# Sequence of human CYP2D6, CYP2D6 (gene 1565) (P10635 whole entry, looked up): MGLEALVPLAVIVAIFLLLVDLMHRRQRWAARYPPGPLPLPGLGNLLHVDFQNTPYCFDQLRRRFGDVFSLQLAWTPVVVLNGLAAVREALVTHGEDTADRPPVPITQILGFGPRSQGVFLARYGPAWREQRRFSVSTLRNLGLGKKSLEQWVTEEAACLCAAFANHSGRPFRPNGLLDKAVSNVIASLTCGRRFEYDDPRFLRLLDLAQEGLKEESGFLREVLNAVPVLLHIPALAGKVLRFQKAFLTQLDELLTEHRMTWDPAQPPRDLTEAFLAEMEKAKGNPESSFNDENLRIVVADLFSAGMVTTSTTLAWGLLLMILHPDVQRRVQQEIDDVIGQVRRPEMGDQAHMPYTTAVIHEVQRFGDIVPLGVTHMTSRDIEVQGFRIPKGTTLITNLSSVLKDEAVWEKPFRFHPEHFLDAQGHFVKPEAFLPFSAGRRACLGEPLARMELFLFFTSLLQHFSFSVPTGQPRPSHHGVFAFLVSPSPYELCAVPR
# Sequence of human CYP2J2, CYP2J2 (gene 1573) (P51589 whole entry, looked up): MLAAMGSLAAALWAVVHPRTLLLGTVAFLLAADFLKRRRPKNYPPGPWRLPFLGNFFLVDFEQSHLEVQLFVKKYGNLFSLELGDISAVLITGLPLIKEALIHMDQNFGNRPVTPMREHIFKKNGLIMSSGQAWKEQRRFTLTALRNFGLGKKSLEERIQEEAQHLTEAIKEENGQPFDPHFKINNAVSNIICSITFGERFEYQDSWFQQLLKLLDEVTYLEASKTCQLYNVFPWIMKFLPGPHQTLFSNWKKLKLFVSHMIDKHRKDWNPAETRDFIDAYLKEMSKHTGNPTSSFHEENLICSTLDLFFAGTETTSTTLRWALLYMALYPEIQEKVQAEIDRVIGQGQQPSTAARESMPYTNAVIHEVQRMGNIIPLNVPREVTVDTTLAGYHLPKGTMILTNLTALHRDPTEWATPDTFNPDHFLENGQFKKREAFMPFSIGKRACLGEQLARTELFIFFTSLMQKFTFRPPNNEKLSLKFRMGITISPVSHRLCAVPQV
smiles,measurement,setting,value
CCCN(CCC)c1c([N+](=O)[O-])cc(C(C)C)cc1[N+](=O)[O-],AC50,[1],32.4 µM (active)
same,AC50,[2],14.7 µM (active)
same,AC50,[3],29.5 µM (active)
CC(O)C(F)(F)C(F)(F)F (stereo unspecified),outcome,[1],inactive
same,outcome,[3],inactive
CCCCN(CCCC)SN(C)C(=O)Oc1cccc2c1OC(C)(C)C2,AC50,[1],33 µM (active)
same,AC50,[2],9.37 µM (active)
same,AC50,[3],24 µM (active)
same,outcome,[4],inactive
c1nc[nH]n1,outcome,[1],inactive
same,outcome,[3],inactive
CN(C)C(=O)Cl,outcome,[1],inactive
same,outcome,[2],inactive
same,outcome,[3],inactive
same,outcome,[5],inactive
FC(F)(F)C(F)(C(F)(F)F)C(F)(F)C(F)(F)CC1CO1 (stereo unspecified),outcome,[1],inactive
same,outcome,[3],inactive
Cc1c([N+](=O)[O-])cc2c(c1[N+](=O)[O-])C(C)(C)CC2(C)C,outcome,[1],inactive
same,AC50,[2],7.41 µM (active)
same,outcome,[3],inactive
O=P(OCC(Br)CBr)(OCC(Br)CBr)OCC(Br)CBr (stereo unspecified),outcome,[1],inactive
same,outcome,[2],inactive
same,outcome,[3],inactive
O=S(=O)(F)C(F)(F)C(F)(F)C(F)(F)C(F)(F)C(F)(F)C(F)(F)C(F)(F)C(F)(F)F,outcome,[1],inactive
same,outcome,[3],inactive
CC(C)(C)OOC(C)(C)C,outcome,[1],inactive
same,outcome,[3],inactive
O=P1(N(CCCl)CCCl)NCCCO1 (stereo unspecified),outcome,[1],inactive
same,outcome,[3],inactive
CC(C)Nc1ccc(Nc2ccccc2)cc1,AC50,[1],5.34 µM (active)
same,AC50,[2],0.0375 µM (active)
same,AC50,[3],14.1 µM (active)
same,outcome,[6],inactive
ClC(Cl)c1ccccc1,outcome,[1],inactive
same,outcome,[2],inactive
same,outcome,[3],inactive
CC(Cl)CN(C)C (stereo unspecified),outcome,[1],inactive
same,outcome,[3],inactive
ClC(Cl)(Cl)c1ccccc1,outcome,[1],inactive
same,outcome,[3],inactive
CCOc1ccc(C(C)(C)COCc2cccc(Oc3ccccc3)c2)cc1,outcome,[1],inactive
same,AC50,[2],20 µM (active)
same,outcome,[3],inactive
same,outcome,[7],inactive
CSC(C)(C)C=NO,outcome,[1],inactive
same,outcome,[2],inactive
same,outcome,[3],inactive
same,outcome,[4],inactive
same,outcome,[8],inactive
CC(Cc1ccc(OCC(=O)O)cc1)NCC(O)c1csc(C(F)(F)F)n1 (stereo unspecified),outcome,[1],inactive
same,outcome,[2],inactive
same,outcome,[3],inactive
c1ccc(OP(Oc2ccccc2)Oc2ccccc2)cc1,outcome,[1],inactive
same,outcome,[3],inactive
Cc1ccc2c(c1N)C(=O)c1ccccc1C2=O,outcome,[1],inactive
same,outcome,[2],inactive
same,outcome,[3],inactive
same,AC50,[6],5 µM (active)
N#Cc1c(-c2ccc(Cl)cc2)[nH]c(C(F)(F)F)c1Br,AC50,[1],0.178 µM (active)
same,AC50,[2],1.86 µM (active)
same,AC50,[3],4.34 µM (active)
CCOC(=O)c1ccccc1C(=O)OCC,outcome,[1],inactive
same,outcome,[2],inactive
same,outcome,[3],inactive
Cc1ccc(O)cc1C,outcome,[1],inactive
same,outcome,[3],inactive
Nc1ccc2ccccc2c1,outcome,[1],inactive
same,outcome,[2],inactive
same,outcome,[3],inactive
same,outcome,[5],inactive
same,AC50,[8],1.45 µM (active)
same,AC50,[9],7.68 µM (active)
CCCCc1ccccc1,outcome,[1],inactive
same,outcome,[3],inactive
CCOP(=S)(OCC)SCS(=O)(=O)CC,outcome,[1],inactive
same,outcome,[3],inactive
COC(=O)C(F)(F)C(F)(F)OC(F)(C(F)(F)F)C(F)(F)OC(F)=C(F)F (stereo unspecified),outcome,[1],inactive
same,outcome,[3],inactive
OCC(F)(F)OC(F)(F)C(F)(F)OC(F)(F)CO,outcome,[1],inactive
same,outcome,[3],inactive
CC1(C)CN=C(NN=C(/C=C/c2ccc(C(F)(F)F)cc2)/C=C/c2ccc(C(F)(F)F)cc2)NC1,outcome,[4],inactive
same,AC50,[9],12.9 µM (active)
same,AC50,[10],5.19 µM (active)
O=P(Oc1ccccc1)(Oc1ccccc1)Oc1ccccc1,AC50,[1],30.2 µM (active)
same,AC50,[3],29.3 µM (active)
same,AC50,[9],5.67 µM (active)
ClC1=C(Cl)C2(Cl)C3C(Cl)C(Cl)CC3C1(Cl)C2(Cl)Cl (stereo unspecified),AC50,[1],34.7 µM (active)
same,AC50,[3],31.1 µM (active)
same,AC50,[8],5.2 µM (active)
OCC(F)(F)OC(F)(F)C(F)(F)OC(F)(F)C(F)(F)OC(F)(F)F,AC50,[1],43.9 µM (active) and 43.4 µM (active)
same,AC50,[3],30 µM (active)
same,outcome,[3],inactive
CCCCCCCc1ccc(O)cc1,AC50,[1],33.1 µM (active)
same,AC50,[3],37.1 µM (active)
same,AC50,[7],5.15 µM (active)
same,outcome,[7],inactive
CCCCOCCOP(=O)(OCCOCCCC)OCCOCCCC,outcome,[1],inactive
same,outcome,[3],inactive
CCOP(=S)(Oc1ccc([N+](=O)[O-])cc1)c1ccccc1 (stereo unspecified),outcome,[1],inactive
same,outcome,[3],inactive
same,AC50,[8],4.41 µM (active)
same,AC50,[9],5.08 µM (active)
CCNc1nc(Cl)nc(NC(C)(C)C)n1,outcome,[1],inactive
same,outcome,[3],inactive
CCOP(=S)(NC(C)C)Oc1ccccc1C(=O)OC(C)C (stereo unspecified),outcome,[1],inactive
same,outcome,[3],inactive
O=S1(=O)OCC2C(CO1)C1(Cl)C(Cl)=C(Cl)C2(Cl)C1(Cl)Cl (stereo unspecified),outcome,[1],inactive
same,outcome,[3],inactive
O=C(O)C=CC(F)(C(F)(F)F)C(F)(F)F,outcome,[1],inactive
same,outcome,[3],inactive
O=c1ssc(Cl)c1Cl,AC50,[1],8.19 µM (active)
same,AC50,[3],6.23 µM (active)
c1cc2c3c(cccc3c1)CC2,outcome,[1],inactive
same,outcome,[3],inactive
COCCOCCO,outcome,[1],inactive
same,outcome,[3],inactive
O=C(O)C1C(C(=O)O)C2(Cl)C(Cl)=C(Cl)C1(Cl)C2(Cl)Cl (stereo unspecified),outcome,[1],inactive
same,outcome,[3],inactive
same,outcome,[5],inactive
CCC(C)(C)c1ccc(O)cc1,outcome,[1],inactive
same,outcome,[3],inactive
same,outcome,[5],inactive
same,AC50,[8],10 µM (active)
CCOP(=S)(S)OCC,outcome,[1],inactive
same,outcome,[3],inactive
c1ccc2c(c1)Nc1ccccc1S2,outcome,[1],inactive
same,outcome,[3],inactive
same,AC50,[9],1.45 µM (active)
C=CC(=O)OCC(CC)(COC(=O)C=C)COC(=O)C=C,AC50,[1],1.7 µM (active)
same,AC50,[3],3.38 µM (active)
Cc1ccc(N)cc1N,outcome,[1],inactive
same,outcome,[3],inactive
same,outcome,[5],inactive
Cc1ccc([N+](=O)[O-])cc1C,outcome,[1],inactive
same,outcome,[3],inactive
same,outcome,[7],inactive
C=CC(=O)OCC(F)(F)C(F)F,AC50,[1],20.7 µM (active) and 9.88 µM (active)
same,outcome,[3],inactive
CC(Cl)(Cl)C(=O)O,outcome,[1],inactive
same,outcome,[3],inactive
CCOP(=S)(OCC)SCSCC,outcome,[1],inactive
same,outcome,[3],inactive
same,AC50,[4],4.19 µM (active)
CCOS(=O)(=O)OCC,outcome,[1],inactive
same,outcome,[3],inactive
O=S(=O)(c1ccc(O)cc1)c1ccc(O)cc1,AC50,[7],8.81 µM (active)
O=[N+]([O-])c1ccc(Cl)c(Cl)c1,outcome,[1],inactive
same,outcome,[3],inactive
CO/N=C(/C(=O)OC)c1ccccc1COc1ccccc1C,AC50,[9],9.98 µM (active)
CCC1(c2ccccc2)C(=O)N=C(O)NC1=O (stereo unspecified),outcome,[1],inactive
same,outcome,[3],inactive
